“And” between values parts separate entries of the source, which are not always exact repeats. Identical values can stand only once. Inconclusive results are not listed. Where a structure was tested more than once in an assay, its records may differ in their call. The source made the active and inactive calls. How the source made its calls, unless noted: active means hit-call score of the fitted dose curve at least 0.9, where 1 is the maximum; inactive means score below 0.9.
How the values were obtained:
[1] = molecular target: CCAAT/enhancer-binding protein beta (Homo sapiens) (UniProt P17676); assay: ATG_C_EBP_CIS: Attagene CIS-FACTORIAL HepG2 Assay for human CCAAT/Enhancer Binding Protein (C/EBP) beta (AID 2282927); settings: HepG2 Attagene cis-factorial transcription factor reporter; actives raise or lower the signal
Sequence of CCAAT/enhancer-binding protein beta (Homo sapiens) (P17676 whole entry, looked up): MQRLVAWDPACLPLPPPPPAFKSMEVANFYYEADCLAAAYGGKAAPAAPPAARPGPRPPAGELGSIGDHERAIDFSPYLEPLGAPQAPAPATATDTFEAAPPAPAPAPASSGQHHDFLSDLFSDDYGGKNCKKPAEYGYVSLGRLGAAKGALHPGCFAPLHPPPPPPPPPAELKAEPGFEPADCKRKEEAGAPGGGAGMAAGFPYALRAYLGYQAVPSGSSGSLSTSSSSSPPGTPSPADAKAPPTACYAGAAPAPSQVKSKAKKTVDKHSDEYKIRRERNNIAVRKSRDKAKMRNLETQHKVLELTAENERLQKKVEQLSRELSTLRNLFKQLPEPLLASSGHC
How it was run: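 Transiently transfected HepG2 (MRTU library, endogenous TF-driven promoters); 24 h dosing; total RNA → oligo(dT) RT → PCR → 6-FAM primer extension → HpaI digest → CE; fit bidirectionally vs DMSO.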

[2] = ATG_VDRE_CIS: Attagene CIS-FACTORIAL HepG2 Assay for human Vitamin D Receptor Element (VDRE) (AID 2282968); settings: HepG2 VDRE cis-reporter transcription, actives raise or lower the signal
How it was run: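 Cell-based multiplexed reporter format in human liver HepG2 cells, 24 h post-dose. Fluorescence from capillary electrophoresis of reporter cDNA gives the signal, with DMSO as negative control and baseline.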

[3] = molecular target: Glucocorticoid receptor (Homo sapiens) (UniProt P04150); assay: ATG_GR_TRANS: Attagene TRANS-FACTORIAL HepG2 Assay for human Glucocorticoid Receptor (GR) (AID 2282978; active means hit-call score of the fitted dose curve at least 0.9, where 1 is the maximum;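 further: activators score as hits since higher reporter transcript over DMSO is fitted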); settings: HepG2 Attagene TRANS GR reporter, mRNA transcription
How it was run: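 HepG2 cells transiently transfected with multiplexed reporter units in which chimeric NR-GAL4 proteins drive GAL4-UAS reporters; 24 h compound exposure. Reporter mRNA measured by RT-PCR, 6-FAM labelling, HpaI digestion and capillary electrophoresis; gain-of-signal fitted versus DMSO.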

[4] = molecular target: human Peroxisome Proliferator-activated Receptor delta (PPARd), PPARD (gene 5467) (UniProt Q03181); assay: ATG_PPARd_TRANS: Attagene TRANS-FACTORIAL HepG2 Assay for human Peroxisome Proliferator-activated Receptor delta (PPARd) (AID 2283002; active means hit-call score of the fitted dose curve at least 0.9, where 1 is the maximum)
Sequence of human Peroxisome Proliferator-activated Receptor delta (PPARd), PPARD (gene 5467) (Q03181 whole entry, looked up, the tested form may be a part): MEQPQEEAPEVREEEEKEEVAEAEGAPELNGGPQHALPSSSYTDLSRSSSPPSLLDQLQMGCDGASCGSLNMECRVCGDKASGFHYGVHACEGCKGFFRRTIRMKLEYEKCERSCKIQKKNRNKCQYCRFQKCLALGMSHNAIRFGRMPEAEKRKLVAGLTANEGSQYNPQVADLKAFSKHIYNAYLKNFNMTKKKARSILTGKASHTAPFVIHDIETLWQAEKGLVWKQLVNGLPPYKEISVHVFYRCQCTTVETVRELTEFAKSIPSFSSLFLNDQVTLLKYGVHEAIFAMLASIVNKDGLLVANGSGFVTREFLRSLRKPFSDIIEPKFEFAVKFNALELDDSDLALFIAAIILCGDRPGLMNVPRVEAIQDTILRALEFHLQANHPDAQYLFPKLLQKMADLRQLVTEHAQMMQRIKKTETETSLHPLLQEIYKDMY
How it was run: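 Read-out: reporter mRNA induction, quantified by fluorescent RT-PCR products resolved by capillary electrophoresis. Human HepG2 liver cells carried transiently transfected Gal4-UAS reporter constructs with chimeric NR-Gal4 fusions. Cells were dosed for 24 h; DMSO served as baseline.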

[5] = molecular target: human RAR-related Orphan Receptor beta (RORb), RORB (gene 6096) (UniProt Q92753); assay: ATG_RORb_TRANS: Attagene TRANS-FACTORIAL HepG2 Assay for human RAR-related Orphan Receptor beta (RORb) (AID 2283010; active means hit-call score of the fitted dose curve at least 0.9, where 1 is the maximum)
Sequence of human RAR-related Orphan Receptor beta (RORb), RORB (gene 6096) (Q92753 whole entry, looked up, the tested form may be a part): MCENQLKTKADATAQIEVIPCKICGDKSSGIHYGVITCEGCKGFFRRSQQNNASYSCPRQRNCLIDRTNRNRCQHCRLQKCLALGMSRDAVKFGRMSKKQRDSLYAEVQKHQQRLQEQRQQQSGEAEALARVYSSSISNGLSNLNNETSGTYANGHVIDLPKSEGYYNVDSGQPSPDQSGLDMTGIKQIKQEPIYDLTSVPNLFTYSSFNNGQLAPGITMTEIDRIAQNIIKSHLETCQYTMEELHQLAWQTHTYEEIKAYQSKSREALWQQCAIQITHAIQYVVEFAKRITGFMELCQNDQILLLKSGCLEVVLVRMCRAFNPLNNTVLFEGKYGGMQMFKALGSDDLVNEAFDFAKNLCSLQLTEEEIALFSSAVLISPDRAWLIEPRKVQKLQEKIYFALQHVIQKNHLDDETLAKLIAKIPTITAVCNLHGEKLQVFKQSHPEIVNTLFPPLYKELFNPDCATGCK
How it was run: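 HepG2 cells were transiently transfected with multiplexed GAL4-UAS reporter units expressing chimeric nuclear receptor–GAL4 proteins, then dosed for 24 h. Reporter mRNA was quantified by RT-PCR with fluorescent labelling and capillary electrophoresis; gain of signal was fitted relative to DMSO.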

[6] = ACEA_ER_AUC_viability: ACEA Biosciences xCELLigence Real-Time Cell Analysis on Estrogen Receptor Agonism for Viability (AID 2283782; active means hit-call score of the fitted dose curve at least 0.9, where 1 is the maximum;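 further: continuous compound exposure with impedance area under curve over 80 h; hit means loss of impedance signal meaning reduced cell growth or viability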)
How it was run: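 T47D cells preconditioned in phenol red-free RPMI with charcoal-stripped FBS, then dosed with 8-point 1:4 series from 100 uM (up to 0.5% DMSO). Impedance monitored up to ~80 h; area-under-curve loss versus DMSO taken as viability.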

[7] = molecular target: Bile acid receptor (Homo sapiens) (UniProt Q96RI1); assay: ATG_IR1_CIS: Attagene CIS-FACTORIAL HepG2 Assay for human Nuclear Receptor Subfamily 1 Group H Member 4 (NR1H4), IR1 submotif (AID 2282946); settings: IR1 reporter transcription, actives raise or lower the signal
Sequence of Bile acid receptor (Homo sapiens) (Q96RI1 whole entry, looked up): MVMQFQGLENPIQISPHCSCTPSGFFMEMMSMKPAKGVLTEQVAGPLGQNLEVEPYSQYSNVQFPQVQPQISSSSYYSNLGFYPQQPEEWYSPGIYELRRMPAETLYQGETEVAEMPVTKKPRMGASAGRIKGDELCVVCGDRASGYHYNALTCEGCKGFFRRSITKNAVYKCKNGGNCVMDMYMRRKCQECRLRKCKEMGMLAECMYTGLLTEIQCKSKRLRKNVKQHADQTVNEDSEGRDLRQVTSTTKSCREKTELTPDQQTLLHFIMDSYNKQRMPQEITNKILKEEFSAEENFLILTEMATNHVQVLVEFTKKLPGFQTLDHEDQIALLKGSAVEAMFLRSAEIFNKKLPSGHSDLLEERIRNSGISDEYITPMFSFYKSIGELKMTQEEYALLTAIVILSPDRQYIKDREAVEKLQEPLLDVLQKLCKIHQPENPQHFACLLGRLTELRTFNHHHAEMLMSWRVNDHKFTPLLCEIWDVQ
How it was run: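 HepG2 cells transiently transfected with multiple cis-promoter-driven reporter units to measure endogenous transcription factor activity; 24 h exposure. Reporter mRNA read by RT-PCR, FAM labelling, HpaI digestion and capillary electrophoresis. Bidirectional fit versus DMSO.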

[8] = molecular target: Oxysterols receptor LXR-beta (Homo sapiens) (UniProt P55055); assay: ATG_LXRb_TRANS: Attagene TRANS-FACTORIAL HepG2 Assay for human Liver X Receptor beta (LXRb) (AID 2282981; active means hit-call score of the fitted dose curve at least 0.9, where 1 is the maximum); settings: HepG2 Attagene TRANS GAL4-LXRb reporter, mRNA
Sequence of Oxysterols receptor LXR-beta (Homo sapiens) (P55055 whole entry, looked up, the tested form may be a part): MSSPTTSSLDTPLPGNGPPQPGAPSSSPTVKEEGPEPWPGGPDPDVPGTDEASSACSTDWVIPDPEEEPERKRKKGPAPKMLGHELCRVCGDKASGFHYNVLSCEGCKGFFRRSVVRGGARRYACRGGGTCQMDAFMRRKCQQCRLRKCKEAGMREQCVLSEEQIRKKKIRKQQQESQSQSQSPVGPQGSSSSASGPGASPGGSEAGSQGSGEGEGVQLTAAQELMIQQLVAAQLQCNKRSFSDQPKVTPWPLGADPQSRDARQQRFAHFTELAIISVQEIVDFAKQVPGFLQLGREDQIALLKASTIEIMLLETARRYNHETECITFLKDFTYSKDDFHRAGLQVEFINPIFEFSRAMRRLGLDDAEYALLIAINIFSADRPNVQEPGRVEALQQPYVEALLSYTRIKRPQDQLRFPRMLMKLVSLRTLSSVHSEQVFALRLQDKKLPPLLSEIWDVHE
How it was run: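 Gain-of-signal mRNA reporter endpoint, DMSO as negative control. Transiently transfected HepG2 cells carrying the NR-Gal4 chimera and GAL4-UAS reporter units were treated 24 h; transcripts quantified by RT-PCR and capillary electrophoresis fluorescence.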

[9] = molecular target: Retinoic acid receptor RXR-alpha (Homo sapiens) (UniProt P19793); assay: ATG_RXRa_TRANS: Attagene TRANS-FACTORIAL HepG2 Assay for human Retinoid X Receptor alpha (RXRa) (AID 2283012; active means hit-call score of the fitted dose curve at least 0.9, where 1 is the maximum)
Sequence of Retinoic acid receptor RXR-alpha (Homo sapiens) (P19793 whole entry, looked up, the tested form may be a part): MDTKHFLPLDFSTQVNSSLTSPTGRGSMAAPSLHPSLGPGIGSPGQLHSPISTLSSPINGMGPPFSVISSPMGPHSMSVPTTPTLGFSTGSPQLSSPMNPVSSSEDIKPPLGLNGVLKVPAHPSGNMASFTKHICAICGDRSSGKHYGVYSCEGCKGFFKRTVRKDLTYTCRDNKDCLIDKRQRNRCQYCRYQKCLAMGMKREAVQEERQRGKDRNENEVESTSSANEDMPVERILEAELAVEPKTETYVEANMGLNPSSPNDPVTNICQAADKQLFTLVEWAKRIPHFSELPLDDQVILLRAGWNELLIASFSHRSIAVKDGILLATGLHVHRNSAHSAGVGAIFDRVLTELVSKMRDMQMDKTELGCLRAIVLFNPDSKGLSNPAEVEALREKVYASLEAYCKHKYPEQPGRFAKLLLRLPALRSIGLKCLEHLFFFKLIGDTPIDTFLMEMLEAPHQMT
How it was run: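 HepG2 cells transiently transfected with multiplexed GAL4-UAS reporter units and chimeric NR-GAL4 fusions, dosed 24 h. Reporter mRNA measured by RT-PCR, FAM labelling, HpaI digestion and capillary electrophoresis; gain-of-signal fitted relative to DMSO baseline.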

[10] = ATG_XTT_Cytotoxicity: Cytotoxicity Assessment in the Attagene TRANS-FACTORIAL HepG2 Assay (AID 2283584; active means hit-call score of the fitted dose curve at least 0.9, where 1 is the maximum)
How it was run: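 HepG2 human liver cells, transiently transfected with multiple GAL4-UAS reporter units, were dosed and read at 24 h by XTT as cell number. Loss of signal was fitted relative to DMSO negative control baseline.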

[11] = ATG_PPRE_CIS: Attagene CIS-FACTORIAL HepG2 Assay for human Peroxisome Proliferator-activated Response Element (PPRE) (AID 2282958); settings: HepG2 PPRE cis-element reporter, Attagene transcription factor profiling; actives raise or lower the signal
How it was run: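 HepG2 cells transiently transfected with multiplexed cis-element reporter units measure endogenous transcription factor activity. After 24 h compound exposure, reporter mRNA is quantified by RT-PCR, 6-FAM labeling, HpaI digestion and capillary electrophoresis; bidirectional fits are made against DMSO baseline.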

[12] = molecular target: Nuclear receptor subfamily 4 group A member 2 (Homo sapiens) (UniProt P43354); assay: ATG_NURR1_TRANS: Attagene TRANS-FACTORIAL HepG2 Assay for human Nuclear Receptor Related Protein 1 (NURR1) (AID 2282985; active means hit-call score of the fitted dose curve at least 0.9, where 1 is the maximum); settings: HepG2 Attagene TRANS reporter, mRNA readout
Sequence of Nuclear receptor subfamily 4 group A member 2 (Homo sapiens) (P43354 whole entry, looked up): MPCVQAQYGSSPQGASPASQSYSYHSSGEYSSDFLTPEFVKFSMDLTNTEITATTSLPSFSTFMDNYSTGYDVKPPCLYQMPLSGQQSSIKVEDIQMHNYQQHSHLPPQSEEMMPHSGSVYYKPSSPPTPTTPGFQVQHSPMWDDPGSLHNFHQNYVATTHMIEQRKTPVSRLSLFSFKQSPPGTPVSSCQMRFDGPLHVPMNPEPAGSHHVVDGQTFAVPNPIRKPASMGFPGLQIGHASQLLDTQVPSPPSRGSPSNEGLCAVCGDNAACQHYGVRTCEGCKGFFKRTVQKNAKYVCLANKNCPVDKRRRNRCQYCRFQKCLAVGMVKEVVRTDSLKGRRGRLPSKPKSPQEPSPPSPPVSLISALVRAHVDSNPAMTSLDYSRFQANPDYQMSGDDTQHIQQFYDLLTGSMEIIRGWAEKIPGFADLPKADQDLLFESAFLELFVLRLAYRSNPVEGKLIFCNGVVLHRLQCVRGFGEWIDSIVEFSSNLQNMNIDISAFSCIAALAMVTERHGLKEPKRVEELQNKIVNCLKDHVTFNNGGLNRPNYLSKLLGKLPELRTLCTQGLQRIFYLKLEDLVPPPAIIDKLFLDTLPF
How it was run: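 HepG2 / transient MRTU transfection / 24 h compound exposure / RT-PCR + CE fluorescence of reporter mRNA / gain-of-signal vs DMSO.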

[13] = molecular target: Peroxisome proliferator-activated receptor gamma (Homo sapiens) (UniProt P37231); assay: ATG_PPARg_TRANS: Attagene TRANS-FACTORIAL HepG2 Assay for human Peroxisome Proliferator-activated Receptor-gamma (PPARg) (AID 2283007; active means hit-call score of the fitted dose curve at least 0.9, where 1 is the maximum)
Sequence of Peroxisome proliferator-activated receptor gamma (Homo sapiens) (P37231 whole entry, looked up, the tested form may be a part): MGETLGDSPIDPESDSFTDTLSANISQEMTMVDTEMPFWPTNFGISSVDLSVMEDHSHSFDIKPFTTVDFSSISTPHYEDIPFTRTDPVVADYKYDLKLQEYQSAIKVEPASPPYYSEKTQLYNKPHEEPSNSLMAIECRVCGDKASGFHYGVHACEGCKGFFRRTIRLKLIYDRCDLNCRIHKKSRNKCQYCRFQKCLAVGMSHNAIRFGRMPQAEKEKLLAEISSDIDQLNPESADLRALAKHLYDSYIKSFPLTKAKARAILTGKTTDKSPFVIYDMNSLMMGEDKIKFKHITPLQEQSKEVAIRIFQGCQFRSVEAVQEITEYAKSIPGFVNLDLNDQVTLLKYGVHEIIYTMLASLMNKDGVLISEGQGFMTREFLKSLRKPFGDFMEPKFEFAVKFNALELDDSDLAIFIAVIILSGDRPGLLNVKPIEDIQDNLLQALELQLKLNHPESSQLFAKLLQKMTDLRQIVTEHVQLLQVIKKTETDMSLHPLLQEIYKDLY
How it was run: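 HepG2 cells transiently transfected with multiplexed GAL4-UAS reporter units and exogenous chimeric NR-Gal4 proteins; reporter mRNA quantified after 24 h compound exposure by RT-PCR, fluorescent labelling, HpaI digestion and capillary electrophoresis; gain-of-signal fitted versus DMSO baseline.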

[14] = CCTE_Harrill_HTTr_Viability_MCF7: CCTE's 6-hour Cell Viability Assessment for the High-Throughput Transcriptomics (HTTr) Platform, in MCF-7 cells cultured in DMEM + 10% fetal bovine serum, Harrill Lab (AID 2284010)
How it was run: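 Membrane integrity was scored by high-content imaging of propidium iodide dye exclusion after a 6 h exposure across an eight-point dilution series. Data were fitted bidirectionally relative to DMSO as negative control and baseline.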

[15] = molecular target: Nuclear receptor subfamily 1 group I member 2 (Homo sapiens) (UniProt O75469); assay: ATG_PXR_TRANS: Attagene TRANS-FACTORIAL HepG2 Assay for human Pregnane X Receptor (PXR) (AID 2283008; active means hit-call score of the fitted dose curve at least 0.9, where 1 is the maximum)
Sequence of Nuclear receptor subfamily 1 group I member 2 (Homo sapiens) (O75469 whole entry, looked up, the tested form may be a part): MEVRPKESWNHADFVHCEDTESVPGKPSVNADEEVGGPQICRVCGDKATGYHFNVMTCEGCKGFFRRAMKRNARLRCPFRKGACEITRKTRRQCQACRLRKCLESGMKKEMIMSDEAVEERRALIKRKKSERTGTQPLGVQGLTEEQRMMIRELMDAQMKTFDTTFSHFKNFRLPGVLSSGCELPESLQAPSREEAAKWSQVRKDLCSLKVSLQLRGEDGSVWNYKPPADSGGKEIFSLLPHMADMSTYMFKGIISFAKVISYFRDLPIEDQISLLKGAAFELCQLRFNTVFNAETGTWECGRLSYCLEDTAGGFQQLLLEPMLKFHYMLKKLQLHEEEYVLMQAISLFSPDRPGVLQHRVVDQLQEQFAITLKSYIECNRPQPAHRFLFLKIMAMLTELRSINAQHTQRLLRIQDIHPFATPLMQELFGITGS
How it was run: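 Fluorescence intensity of FAM-labelled, HpaI-digested reporter amplicons, separated by capillary electrophoresis, quantifies induction. HepG2 cells with PXR-Gal4 trans-reporter system were exposed 24 h; DMSO defines baseline.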

[16] = read-out: Interleukin-8 (IL8), CXCL8 (gene 3576); assay: BSK_3C_IL8: BioMAP Diversity Plus: 3C Assay for Interleukin-8 (IL8) Biomarker Activity (AID 2283020); settings: primary human endothelial cells (HUVEC); actives raise or lower the signal
How it was run: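 Primary human umbilical vein endothelial cells (3C system) were exposed to test chemical for 24 h, then IL-8 was quantified by ELISA. Responses were fitted bidirectionally against DMSO vehicle as baseline.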

[17] = read-out: Thrombomodulin, THBD (gene 7056); assay: BSK_3C_Thrombomodulin: BioMAP Diversity Plus: 3C Assay for Thrombomodulin Biomarker Activity (AID 2283029); settings: primary human endothelial cells (HUVEC); actives raise or lower the signal
How it was run: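 Primary human umbilical vein endothelial cells (3C system) were exposed to chemical for 24 h, then thrombomodulin levels were measured by ELISA. Activity was fitted bidirectionally against the DMSO negative control as baseline.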

[18] = read-out: Vascular cell adhesion molecule 1 (VCAM1), VCAM1 (gene 7412); assay: BSK_CASM3C_VCAM1: BioMAP Diversity Plus: CASM3C Assay for Vascular cell adhesion molecule 1 (VCAM1) Biomarker Activity (AID 2283055); settings: primary human coronary artery smooth muscle cells; actives raise or lower the signal;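 further: VCAM-1 protein level quantified by ELISA on the cells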
[19] = read-out: CD40, CD40 (gene 958); assay: BSK_SAg_CD40: BioMAP Diversity Plus: SAg Assay for CD40 Biomarker Activity (AID 2283088); settings: primary human HUVEC with PBMC; actives raise or lower the signal
How it was run: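 Human umbilical vein endothelial cells co-cultured with PBMC; CD40 levels measured by ELISA with fluorescence read-out 24 h after chemical dosing. Gain or loss of signal fitted bidirectionally against DMSO baseline.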

[20] = molecular target: Oxysterols receptor LXR-alpha (Homo sapiens) (UniProt Q13133); assay: ATG_LXRa_TRANS: Attagene TRANS-FACTORIAL HepG2 Assay for human Liver X Receptor alpha (LXRa) (AID 2282980; active means hit-call score of the fitted dose curve at least 0.9, where 1 is the maximum); settings: HepG2 Attagene TRANS reporter, LXRa transactivation
Sequence of Oxysterols receptor LXR-alpha (Homo sapiens) (Q13133 whole entry, looked up, the tested form may be a part): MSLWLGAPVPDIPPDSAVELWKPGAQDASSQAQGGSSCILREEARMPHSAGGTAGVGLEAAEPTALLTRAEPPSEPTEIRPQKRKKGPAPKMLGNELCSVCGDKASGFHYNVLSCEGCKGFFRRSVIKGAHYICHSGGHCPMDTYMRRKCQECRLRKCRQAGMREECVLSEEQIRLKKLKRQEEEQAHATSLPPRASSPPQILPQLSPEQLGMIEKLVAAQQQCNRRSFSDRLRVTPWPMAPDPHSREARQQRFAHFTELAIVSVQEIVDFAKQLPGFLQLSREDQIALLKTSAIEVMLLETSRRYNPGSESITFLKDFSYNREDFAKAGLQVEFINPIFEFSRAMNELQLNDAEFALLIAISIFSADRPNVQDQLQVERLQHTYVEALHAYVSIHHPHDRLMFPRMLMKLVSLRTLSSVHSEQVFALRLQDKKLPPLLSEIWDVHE
How it was run: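 HepG2 cells were transiently transfected with multiplexed reporter units driven by chimeric LXRa–GAL4 fusion proteins, then dosed for 24 h. Reporter mRNA was quantified by RT-PCR, fluorescent labelling and capillary electrophoresis; gain of signal fitted against DMSO baseline.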

Measured: AC50

C=CCOC(=O)C(=C)C
inactive: [1] | [2] | [3] | [4] | [5] | [6]

O=C1NC(=O)[C@@H]2CC=CC[C@H]12
inactive: [1] | [7] | [2] | [3] | [8] | [4] | [9] | [10]

O=C(O)c1cc(Cl)cc(Cl)c1O
active: [13] 100 µM
inactive: [1] | [11] | [2] | [12] | [4] | [5] | [9] | [10] | [6] | [14]

CCO[Si](OCC)(OCC)c1ccccc1
inactive: [7] | [2] | [3] | [12] | [15] | [6]

CCCCNC(N)=O
inactive: [7] | [11] | [2] | [3] | [8] | [4] | [13] | [15] | [5] | [9] | [10]

CCC[Si](OC(C)=O)(OC(C)=O)OC(C)=O
inactive: [16] | [17] | [18] | [19]

CC(=O)O[C@]1(C(C)=O)CC[C@H]2[C@@H]3C=C(C)C4=CC(=O)CC[C@]4(C)[C@H]3CC[C@@]21C
inactive: [14]

COc1cc(CNC(=O)CCCC/C=C/C(C)C)ccc1O
active: [17] 15.1 µM | [19] 20 µM
inactive: [16] | [17] | [18] | [19] | [14]

[O-][n+]1ccc(Cl)cc1
inactive: [7] | [3] | [8] | [4] | [15] | [5] | [10]

CC1=C(CC(=O)O)c2cc(F)ccc2/C1=C\c1ccc(S(C)=O)cc1 (configuration not stated)
active: [13] 24.2 µM | [15] 26.5 µM
inactive: [11] | [20] | [12] | [4] | [5] | [9] | [14]

CCCCCCCCCC/C=C/C1CC(=O)OC1=O (configuration not stated)
inactive: [7] | [2] | [3] | [20] | [12] | [4] | [9] | [16] | [17] | [18] | [19]
active: [6] 64.1 µM

Cc1ccnc(N)c1
inactive: [7] | [11] | [8] | [13] | [10] | [14]

CC/C=C/CCO
inactive: [7] | [20] | [12] | [15] | [10]

CC[N+](CC)(CC(=O)Nc1c(C)cccc1C)Cc1ccccc1
inactive: [20] | [12] | [13] | [5] | [9] | [16] | [17] | [18] | [19] | [10] | [6]

COc1ccccc1Oc1c(NS(=O)(=O)c2ccc(C(C)(C)C)cc2)nc(-c2ncccn2)nc1OCCO
inactive: [16] | [17] | [18] | [19] | [14]
active: [18] 10 µM | [19] 20 µM

OC(C(F)(F)F)(C(F)(F)F)C(O)(C(F)(F)F)C(F)(F)F
active: [16] 39.9 µM and 45.7 µM | [17] 48 µM | [18] 30 µM | [19] 35.2 µM and 28.6 µM
inactive: [17]

CC(C)(C)C(=O)C(=O)O
inactive: [6]

O=C(Oc1ccccc1)c1ccccc1
inactive: [1] | [7] | [11] | [8] | [4] | [13] | [15] | [5] | [6] | [14]

Reference: PubChem BioAssay (EPA / NIEHS)
